Screening data from PubChem BioAssay.
Most compounds without a hit are left out; they make up all but 10% or so of the library.
MmCpn inh = Inhibitors of TCP-1 ring complex (TRiC) of Methanococcus maripaludis (MmCpn): qHTS; Potency, µM (top dose mostly 76.9 µM), for inactives: at the highest dose activity, negative = inhibition, hits mostly inhibitors; purified Mm-Cpn ATPase, ADP Transcreener TR-FRET; AID 504842, 2011; 330,000 tested, 0.031% active; Chaperonin Mm-Cpn (Methanococcus maripaludis); further: potency means the concentration at half of the fitted maximal effect; nearly all actives have a fitted effect of over 80% in size
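Compound-treated chaperonin, 25 nM final, turns over 10 uM ATP at 37°C for 30 min following a 10 min preincubation; ADP generated competes with ADP-d2 for Eu-cryptate antibody, lowering FRET.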
Sfp inh = qHTS Assay for Inhibitors of Bacillus subtilis Sfp phosphopantetheinyl transferase (PPTase); Biochemical Sfp PPTase activity, qHTS; Potency, µM, for inactives: largest response in the series, negative = inhibition, most hits filed as inhibitors; 310,000 tested, 3.5% active; AID 1490, 2009;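 further: the enzyme is Sfp with the accession as filed and its product quenches rhodamine fluorescence; potency means the concentration at half of the fitted maximal effect; 0% = enzyme reaction without inhibitor and -100% = no enzyme wells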
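Sfp 15 nM + cpd, 15 min RT; start w/ rhodamine-CoA 5 uM, BHQ-2-YbbR 12.5 uM (final); 50 mM Hepes pH 7.6, 10 mM MgCl2, 0.01% NP-40, 0.01% BSA; read 525/598 nm at 0 and 30 min.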
PLK1 PBD inh = qHTS for Inhibitors of PLK1-PDB (polo-like kinase 1 - polo-box domain): Primary Screen | 360,000 tested, 2.8% active | Serine/threonine-protein kinase PLK1 (Homo sapiens), P53350 | Potency, µM, for the others: max response, negative = inhibition, usual class: inhibitors | Plk1 PBD binding of FITC phosphopeptide, fluorescence polarization; further: potency means the concentration at half of the fitted maximal effect; series mostly up to about 57 µM; nearly all actives have a fitted effect of over 65% in size
Target sequence (P53350 whole entry, looked up, the tested form may be a part): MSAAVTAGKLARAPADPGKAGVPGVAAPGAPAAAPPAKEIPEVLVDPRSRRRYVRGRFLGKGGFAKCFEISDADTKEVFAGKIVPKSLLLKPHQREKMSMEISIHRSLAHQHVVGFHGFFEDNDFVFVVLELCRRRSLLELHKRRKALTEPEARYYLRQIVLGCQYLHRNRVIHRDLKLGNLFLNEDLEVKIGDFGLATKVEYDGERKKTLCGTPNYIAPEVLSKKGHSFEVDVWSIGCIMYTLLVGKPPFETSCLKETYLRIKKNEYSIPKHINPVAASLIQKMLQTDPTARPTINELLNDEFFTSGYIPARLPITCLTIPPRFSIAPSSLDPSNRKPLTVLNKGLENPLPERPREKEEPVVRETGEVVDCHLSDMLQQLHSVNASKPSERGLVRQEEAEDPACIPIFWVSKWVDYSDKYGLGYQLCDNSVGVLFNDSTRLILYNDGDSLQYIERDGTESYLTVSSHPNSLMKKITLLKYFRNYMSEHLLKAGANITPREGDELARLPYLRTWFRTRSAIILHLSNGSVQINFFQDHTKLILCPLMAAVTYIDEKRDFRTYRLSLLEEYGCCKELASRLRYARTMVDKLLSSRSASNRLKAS
G9a inh = qHTS Assay for Inhibitors of Histone Lysine Methyltransferase G9a. 350,000 tested, 8.8% active. G9a H3K9 monomethylation, AlphaScreen, 2 h. Potency, µM (top dose mostly 102 µM), for inactives: top-dose activity, negative = inhibition, actives largely listed as inhibitors. AID 504332, 2011; further: potency means the concentration at half of the fitted maximal effect; nearly all actives have a fitted effect of over 75% in size
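Chemiluminescent proximity detection of H3K9 monomethylation, read after 10 min bead incubation in the dark. Reaction: 20 nM G9a, 500 nM biotin-H3K9 peptide, 20 uM SAM cofactor, 2 h, room temperature, following 15 min enzyme-compound preincubation.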
CCT chaperon mod = High-Throughput Screening for Modulators of Cytosolic Chaperonin Activity | purified chaperonin ATPase assay, HTRF ADP detection, 30 min | activity change, % (test concentration not listed), hits read low | 360,000 tested, 0.3% active; in the data active means activity change below about -30%
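ATPase activity: ADP formed was measured by HTRF Transcreener (665/615 nm ratio) after 30 min at 37 deg C with 10 uM ATP. Compounds screened at one 76 uM concentration against 40 or 20 nM TRiC in Tris pH 7.4/KCl/MgCl2/DTT buffer.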
VDR inhibitor = Inhibitors of the vitamin D receptor (VDR): qHTS; AID 504847, 2011; VDR-SRC2-3 peptide fluorescence polarization, 2 h; 400,000 tested, 0.93% active; Potency, µM, without a hit: max response, negative = inhibition, usual class: inhibitors; Vitamin D3 receptor (Homo sapiens), P11473; further: potency means the concentration at half of the fitted maximal effect
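FP read-out; VDR + SRC2-3 coactivator peptide; 23 nl compound by pintool; 2 h RT incubation; reagents held at 4 deg C, protected from light.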
The depositor's hits bear a star; ? = inconclusive; . = not tested or not shown; ! = repeats disagree; [ ] = remark or other dose. Unless noted, the call rests on the fitted dose curve; in most records, active means well fitted curve in the direction sought with a large enough effect; inconclusive means small, poorly fitted or top-dose-only effect, or another doubt; inactive means no such curve, though single readings can be large; an effect the other way counts as inactive or inconclusive. Unless noted, on the % scale 0 is the no-effect control and ±100 the full control effect.

SMILES	MmCpn inh	Sfp inh	PLK1 PBD inh	G9a inh	CCT chaperon mod	VDR inhibitor
CSc1nsc2nc(=O)c(/C=C3\C=Nc4ccccc43)c(N)n12	-5%	-23%	?	20%	2	-16%
Oc1c(Cl)cccc1C=Nc1cc(C(F)(F)F)ccc1N1CCCC1	-2%	?	12µM*	?	0	-29%
Cc1cccc(-n2c(O)c(C=Nc3ccc(O)cc3)c3ccccc3c2=O)n1	0%	7%	-22%	50µM*	0	-2%
CN(/N=C/c1ccc(Br)o1)C1=NS(=O)(=O)c2ccccc21	-1%	11%	-11%	-26%	-1	-11%
COC(=O)[C@H]1CN(C(=O)c2ccccc2)C(=O)N1	0%	8%	-5%	.	1	-3%
Cc1ccc(S(=O)(=O)c2nnn3c2nc(N2CCN(c4cccc(C)c4C)CC2)c2ccccc23)cc1C	.	.	.	-17%[59 µM]	.	4%
CN1CCN(c2ccc(NC(=O)c3ccc(Oc4ccccc4)cc3)cc2)CC1	0%	0%	-9%	50µM*	0	-5%
O=C(Nc1cccc(Oc2ccc(C(=O)O)c(C(=O)O)c2)c1)c1ccc(-c2ccccc2)cc1	1%	0%	19µM*	.	-1	2%
FC(F)(F)c1cccc(-n2cc(-c3ccccc3)c3c(N4CCCCC4)ncnc32)c1	.	.	.	10%[59 µM]	.	-2%
O=C(CCc1nnc(Cc2ccc3c(c2)OCO3)o1)NCc1nc2ccccc2s1	1%	17%	-7%	45µM*	5	2%
C=C1CC2C(=O)N(Cc3ccccc3)C(C(=O)O)C1N2C(=O)OC(C)(C)C (stereo not drawn)	.	0%	.	.	.	-8%
Cc1ccc(-c2cc(C(=O)NCCCn3ccnc3)c3cc(Br)ccc3n2)o1	-9%	-5%	24µM*	?	-2	-6%
CCc1ccc2c(c1)c1nc(C)sc1n2CC	1%	28µM*	-8%	?	2	?
CCN1CCN(c2cc3c(cc2F)c(=O)c(S(=O)(=O)c2ccc(OC)cc2)cn3CC)CC1	.	.	.	-31%[59 µM]	.	12%
COc1cc2c(cc1OC)C(c1ccccc1)CN(C)CC2 (stereo not drawn)	.	-1%	.	?	.	1%
COc1ccc(S(=O)(=O)NCCN2CCOCC2)cc1[N+](=O)[O-]	0%	-5%	-16%	50µM*	-1	3%
O=C(NCc1ccccc1)C12CN(Cc3ccccc3)CC1C(c1cccc([N+](=O)[O-])c1)=NO2 (stereo not drawn)	-1%	1%	1%	8.9µM*	0	-9%
O=C(Nc1ccc(N2CCN(C(=O)c3ccccc3)CC2)cc1)c1ccc(Br)o1	1%	0%	1%	32µM*	-3	7%
O=C(/C(=C/O)N=Nc1ccc(Cl)cc1)c1ccncc1	-1%	-1%	?	17%[0.501 µM]	-3	?
O=C(CSc1nc2ccccc2s1)NNC(=S)Nc1ccccc1	1%	?	-28%	3.5µM*	-1	-2%
Cn1cc(S(=O)(=O)N2CCCCC2)cc1C(=O)N1CCN(c2ccc(F)cc2)CC1	.	.	.	3%[59 µM]	.	-6%
CC1Cc2ccccc2N1C(=O)CSc1ncccc1C(=O)O (stereo not drawn)	-1%	4%	-2%	79µM*	3	9%
Cc1cc(C)c2sc(N(CCCN(C)C)C(=O)c3ccc(S(=O)(=O)N4CCc5ccccc5C4)cc3)nc2c1	1%	.	.	22µM*	.	.
O=C(O)c1ncc(-c2ccccc2)cn1	2%	?	-6%	8.9µM*	-6	-12%
COc1ccc(/C=N/NC(=S)NC2CCS(=O)(=O)C2)cc1OC (stereo not drawn)	2%	56µM*	-10%	.	-3	-7%
SMILES	MmCpn inh	Sfp inh	PLK1 PBD inh	G9a inh	CCT chaperon mod	VDR inhibitor
Cc1ccc(S(=O)(=O)c2nc(-c3ccc(F)cc3)oc2SCC(N)=O)cc1	0%	1%	-8%	13µM*	1	-5%
CCN(CCCn1c(=S)[nH]c2ncccc2c1=O)c1ccccc1	-3%	12%	-7%	1%	-5	1%
COc1ccc(OC)c(/C=N/c2c(-c3ccc(O)c(OC)c3)nc3ccccn23)c1	-13%	-23%	-14%	22µM*	-2	-14%
CCOc1ccccc1Nc1nc(-c2cccc(Cl)c2)c2c(n1)-c1ccccc1OC2	.	.	.	25µM*	.	7%
O=[N+]([O-])c1cccc(/C=N/n2c(C3CCCCC3)n[nH]c2=S)c1	-1%	1%	-26%	1.6µM*	1	-5%
C/C=C\C=C/C(=O)Nc1cccc(C2=NOC3(C2)C[C@@H](C(N)=O)N(C(=O)/C=C/CC)C3)c1 (stereo partly drawn)	1%	14µM*	?	?	-2	-21%
O=C(O)c1cccc(N2C(=O)C3C4C=CC(C4=C(c4ccccc4)c4ccccc4)C3C2=O)c1 (stereo not drawn)	-6%	35µM*	30µM*	28µM*	0	1%
CN(C1=C(N2CCCCC2)C(=O)c2ccccc2C1=O)c1ccccc1	-4%	-10%	-8%	3.5µM*	-8	5%
Cc1ccccc1NC(=O)CSCC(=O)Nc1ccccc1C	1%	2%	-2%	11%[59 µM]	0	9%
Cc1ccc(C(=O)OCC(=O)Nc2c(C)nn(-c3ccccc3)c2C)c(O)c1	.	.	-9%	.	0	.
O=C(c1cccs1)N1CCN(C2CCN(Cc3ccccc3)CC2)CC1	-2%	20%	-3%	11%[12.7 µM]	0	14%
COC(=O)C1=C(C)NC(=O)C1(NC(=O)c1ccc(Cl)cc1)C(F)(F)F (stereo not drawn)	.	.	.	-2%[59 µM]	.	9%
O=C(NCCCN1CCCC1)c1ccc(Cn2c(=S)[nH]c3ccc(Br)cc3c2=O)cc1	-9%	-9%	.	22µM*	.	.
Cc1ccc(NC(=O)CCNS(=O)(=O)c2ccc3c(c2)CCCC(=O)N3)cc1	.	.	.	-15%[59 µM]	.	10%
COc1cccc(NC(=O)Nc2ccc3c(c2)nc(C)n3C)c1	0%	5%	-13%	29%[0.501 µM]	-3	-16%
S=c1ncc2[nH]c(=S)[nH]c2[nH]1	.	.	1.7µM*	.	-3	32µM*
